Assay outcomes deposited in PubChem by National Center for Advancing Translational Sciences (NCATS).
The list is not random: actives were taken first. Their share in the collection is about 19%.
HT1080 IDH1KD tx – qHTS for induction of synthetic lethality in tumor cells producing 2HG: qHTS for the HT-1080-IDH1KD cell line. 360,000 compounds, 2% hits. AID 686971, 2013. HT-1080 IDH1 knockdown viability, ATP luminescence, 48 h. Potency, µM (titrated, usually from 46.1 µM), inactives show at the top dose activity, negative = toxicity, actives largely listed as cytotoxic;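 note: potency is the fitted concentration of half-maximal effect; 0% = DMSO wells and -100% = cell-free medium wells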
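Assay cells: HT-1080 with IDH1 knockdown, 750 per well, RPMI/5% FBS. Exposure: 48 h at 37 °C following 2 h pre-incubation. Read: CellTiter-Glo luminescence; fitted concentration-response, curve class assigned.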
DT40 TDP1 CPT – qHTS for Inhibitors of human tyrosyl-DNA phosphodiesterase 1 (TDP1): qHTS in cells in presence of CPT; chicken DT40 Tdp1-/-;hTDP1 cells + 20 nM CPT, ATP luminescence, 48 h; Potency, µM (top dose mostly 46.2 µM), for the others: top-dose activity change, negative = growth inhibition, usual class: inhibitors; 420,000 compounds, 12% hits; AID 686979, 2013; note: potency is the fitted concentration of half-maximal effect; nearly all actives have a fitted effect of over 55% in size
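Cell growth measured by CellTiter-Glo luminescence after a minimum 48 h, 37 C compound exposure with 20 nM CPT in Tdp1-knockout DT40 cells stably expressing hTDP1, seeded 400/well; qHTS titration format.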
TDP1 cell noCPT – qHTS for Inhibitors of human tyrosyl-DNA phosphodiesterase 1 (TDP1): qHTS in cells in absence of CPT; 420,000 compounds, 15% hits; DT40 Tdp1-/- hTDP1 cells, no CPT, ATP luminescence, 48 h; AID 686978, 2013; Potency, µM (series often up to 46.2 µM), inactives show at the top dose activity change, negative = growth inhibition, usual class: inhibitors; note: potency is the fitted concentration of half-maximal effect; nearly all actives have a fitted effect of over 55% in size
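No-CPT arm: Tdp1-/-;hTDP1 DT40 cells (400/well) plus compounds, incubated ≥48 hr at 37 °C. Readout CellTiter-Glo luminescence.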
HT1080NT lethal – qHTS for induction of synthetic lethality in tumor cells producing 2HG: qHTS for the HT-1080-NT fibrosarcoma cell line; HT-1080-NT fibrosarcoma viability, CellTiter-Glo ATP luminescence, 48 h; Potency, µM (series often up to 46.1 µM), for the others: top-dose activity, negative = less viability, actives largely listed as cytotoxic; 360,000 compounds, 1.6% hits; AID 686970, 2013;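 note: NT is the 2HG producing partner of a matched IDH1 knockdown line; potency is the fitted concentration of half-maximal effect; 0% = DMSO-treated cells and -100% = media-only wells without cells; nearly all actives have a fitted effect of over 55% in size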
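HT-1080-NT; 750 cells/well; 5% FBS RPMI; 48 h compound, 37 degrees C; CellTiter-Glo luminescence; curve fitting and curve-class assignment.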
IL-1B inflam inh – qHTS for Inhibitors of Inflammasome Signaling: IL-1-beta AlphaLISA Primary Screen; activity change, % at 57.5 µM; 360,000 compounds, 4.7% hits; THP-1 LPS/ATP IL-1B secretion, AlphaLISA, 16 h; hits give low values; in the data active = activity change below about -50%; inconclusive = mostly about -30% to -49%
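THP-1 cells pretreated 1 hr with compounds (up to 57.5 uM final), then stimulated with LPS (250 ng/mL final) plus ATP (1.25 mM final); secreted IL-1B measured by AlphaLISA after 16 hr, decreased signal indicating inhibition.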
An asterisk follows results filed as active; i = inactive; ? = inconclusive; / = not tested or not shown. Unless noted, calls come from the whole dose curve; as a rule, active = well fitted curve in the direction sought with a large enough effect; inconclusive = small, poorly fitted or top-dose-only effect, or another doubt; inactive = no such curve, though single readings can be large; an effect the other way counts as inactive or inconclusive. Unless noted, % is set by controls: 0 for no effect and ±100 for the full control effect.

SMILES	HT1080 IDH1KD tx	DT40 TDP1 CPT	TDP1 cell noCPT	HT1080NT lethal	IL-1B inflam inh
O=C(N/N=C/c1c[nH]c2ccccc12)c1ccn(Cc2ccc(Cl)cc2Cl)n1	-12.2%	-20.7%	?	-21.3%	-6.8
CCc1cccc(C)c1NS(=O)(=O)c1ccc(-n2cccn2)cc1	/	16.4µM*	25.9µM*	/	/
COc1ccc(-n2nc3c(N4CCC(C(=O)NCc5ccco5)CC4)nnc(C)c3c2C)cc1	4.3%	?	?	0.0%	-21.3
O=C(NCc1ccccn1)C1Nc2ccc(OC(F)(F)F)cc2C2C=CCC12 (stereo not drawn)	2.8%	?	?	4.0%	21.7
Cc1ccc(CNC(=O)CN2C(=O)COc3ccc(S(=O)(=O)N4CCC(C)CC4)cc32)cc1	/	?	-28.6%	/	/
CC(=O)N1c2ccc(S(=O)(=O)N3CCC(C(=O)N4CCCCC4)CC3)cc2CC1C (stereo not drawn)	2.6%	?	?	2.3%	18.8
COc1ccc(CCNC(=O)C(C)n2nc(C)c3sc4ccccc4c3c2=O)c(OC)c1 (stereo not drawn)	/	20.6µM*	16.4µM*	/	/
CN(C)CCC(=O)C(Cc1ccccc1)c1ccccc1 (stereo not drawn)	?	5.17µM*	4.61µM*	-39.2%	-99.1*
NC(=O)c1cc2c3ccccc3ccn2c1-c1ccccc1	?	0.184µM*	0.206µM*	1.64µM*	-91.3*
CCCSc1ncc(Cl)c(C(=O)Nc2ccc(S(=O)(=O)N3CCCCC3C)cc2)n1 (stereo not drawn)	/	?	8.2µM*	/	/
Cc1noc(C)c1-c1ccc(C(=O)Nc2cccc(C(F)(F)F)c2)c2occc12	?	16.4µM*	20.6µM*	?	-6.7
COc1cccc(C2c3[nH]c4ccccc4c3CCN2C(=O)c2ccccc2F)c1OC (stereo not drawn)	?	?	-96.6%	?	?
Cc1ccccc1OCCC(=O)OCC(=O)Nc1c(C)nn(-c2ccccc2)c1C	-2.3%	-11.8%	-17.4%	1.9%	32.9
COC(=O)[C@]12CCCCC=C1N(Cc1ccc3c(c1)OCO3)C(=O)[C@H](CC(=O)N1CCN(C(=O)C3CC3)CC1)C2	-1.2%	?	?	1.2%	-2.8
CCCS(=O)(=O)NC(=O)C1(C)CCN(C(=O)c2cccc(C)c2C)C1 (stereo not drawn)	8.4%	-9.0%	-16.5%	16.4%	-5.3
CCCCCNC(=O)c1ccc2c(c1)nc(C)n2-c1cccc(C)c1	/	14.6µM*	?	/	/
COc1ccc(F)cc1-c1cc(NC=O)c2ncc(-c3cccc(C(F)(F)F)c3)n2c1	5.17µM*	5.17µM*	4.61µM*	?	2.5
CC(CNC(=O)c1cc(COc2ccc3ncccc3c2)on1)c1ccccc1 (stereo not drawn)	?	16.4µM*	11.6µM*	?	-5.2
CCn1c(CCNC(=O)c2cccs2)nnc1SCC(=O)c1ccc(OC)cc1	-28.8%	?	-20.6%	4.9%	23.4
CC(=O)Nc1ccc(-c2csc(N/N=C(/C)c3ccccc3)n2)cc1	-7.6%	20.6µM*	9.2µM*	-22.6%	-70.4*
CN1CCN(c2ccc(NC(=S)NC(=O)c3cccc4c(Cl)cccc34)cc2)CC1	1.4%	16.4µM*	?	14.4%	10.9
NC(=O)c1nnn(-c2cccc(C(F)(F)F)c2)c1-c1ccccc1	-1.2%	-3.8%	-14.8%	-6.5%	22.1
CC(C)c1ccc(C(N)=S)cc1	3.9%	-0.3%	25.9µM*	15.8%	11.7
COc1ccc(C2CC(c3c(O)cc(C)oc3=O)=NCCS2)c(OC)c1 (stereo not drawn)	1.3µM*	0.461µM*	0.0206µM*	1.3µM*	-8.0
COC(=O)c1ccc(CNC(=O)C(NC(=O)c2ccco2)C(C)C)cc1 (stereo not drawn)	4.9%	1.8%	2.8%	6.3%	10.9
